T cruzi growth-1 – blocks T. cruzi growth in NIH3T3 culture. 5.9% of 77,000 active. inhibition, % at 8.34 µM. T. cruzi beta-gal in NIH3T3, GalScreen luminescence, 90 h;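 active = mean inhibition above about 93%, with at least 55% of replicates each passing it, limit read from the data, passing the limit was not always enough; inconclusive = only one of those two conditions holds; inactive = neither condition holds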
C diff growth – inhibitors of Clostridium difficile growth. Clostridium difficile clinical isolate growth, OD600, 24 h; active compounds read low. 0.25% of 86,000 active. growth activity, negative = inhibition, % at 16 µg/mL (by protocol). AID 1259249;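 active = mean growth activity at or below -80% and every replicate also at or below -80%; inconclusive = mean at or below -80% but some replicate above -80%; inactive = mean growth activity above -80%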
Pf Dd2 growth – inhibitors of Plasmodium falciparum Dd2 growth; P. falciparum Dd2 growth, SYBR Green, 72 h; active compounds read low; activity change, % at 10 µM; 2.3% of 94,000 active; AID 1159554; in the data active = activity change below about -80%; inconclusive = no clear call, values can overlap the other calls
T cruzi growth-2 – Trypanosoma cruzi proliferation inhibition | T. cruzi beta-gal in NIH3T3, GalScreen luminescence, 90 h | 72% of 5,600 active | shares compounds with T cruzi growth-1 | AID 651739 | inhibition, % at 8.35 µM;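 active = mean replicate inhibition above about 95% and at least 55% of replicates individually reaching it, limit read from the data; inconclusive = only one of the two criteria is met; inactive = neither criterion is met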
T cruzi growth-3 – blocks T. cruzi growth in NIH3T3 host cells | T. cruzi beta-gal in NIH3T3, GalScreen luminescence, 90 h | 21% of 5,600 active | AID 651740 | shares compounds with T cruzi growth-1 | inhibition, % at 2.09 µM;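 active = mean inhibition above about 95%, with at least 55% of replicates also reaching it, limit read from the data; inconclusive = meets just one of the two conditions; inactive = meets neither condition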
3T3 cytotox – cytotoxicity in mouse NIH/3T3 fibroblasts; shares compounds with T cruzi growth-1; 14% of 5,600 active; NIH/3T3 viability, CellTiter-Glo ATP luminescence, 90 h; cytotoxicity (signal decrease), % at 8.35 µM; AID 651742;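 active = mean signal decrease across replicates above about 35% based on untreated-well scatter, with enough replicates individually passing, limit read from the data; inconclusive = no rule stated though some were filed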
3T3 cytotox 2 – kills mouse NIH/3T3 fibroblasts; shares compounds with T cruzi growth-1; NIH/3T3 viability, CellTiter-Glo ATP luminescence, 90 h; inhibition, % at 24.9 µM; 56% of 5,600 active; AID 651744;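 active = mean loss of cell viability signal at or above a set limit, and enough replicates individually reaching it; inconclusive = meets only the mean limit or only the replicate share; inactive = meets neither condition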
Numbers stand for hits; 0 = inactive; ? = inconclusive; - = no result given; + = active, no number. An excerpt weighted towards active compounds, which were near 6.7% of everything screened.

SMILES | T cruzi growth-1 | C diff growth | Pf Dd2 growth | T cruzi growth-2 | T cruzi growth-3 | 3T3 cytotox | 3T3 cytotox 2
CC(C)CC#Cc1cnc2c(c1)C(=O)N([C@H](C)CO)C[C@H](C)[C@H](CN(C)Cc1ccccc1)O2 | - | 0 | 0 | - | - | - | -
CCCC(=O)N1CCC2(CC1)CN(C(=O)C1CC1)[C@H](CO)c1[nH]c3cc(OC)ccc3c12 | - | 0 | 0 | - | - | - | -
C[C@@H]1CN([C@H](C)CO)S(=O)(=O)c2ccc(/C=C/c3ccccc3)cc2O[C@@H]1CN(C)C(=O)c1ccncc1 | 0 | 0 | 0 | - | - | - | -
Cc1ccccc1-c1ccc([C@H]2[C@@H](CO)N3CCCCN(S(=O)(=O)c4cn(C)cn4)C[C@H]23)cc1 | 102 | 0 | 0 | 0 | 0 | 0 | 44
C[C@@H]1CN([C@H](C)CO)S(=O)(=O)c2ccc(C#CC3CC3)cc2O[C@@H]1CN(C)C(=O)c1cnccn1 | 0 | 0 | 0 | - | - | - | -
C/C=C/c1ccc2c(c1)O[C@H](CN(C)S(=O)(=O)c1ccc(C)cc1)[C@H](C)CN([C@H](C)CO)S2(=O)=O | 117 | 0 | 0 | 107 | 0 | 0 | 78
C[C@@H]1CN([C@H](C)CO)S(=O)(=O)c2ccc(C#C[C@@H](C)O)cc2O[C@H]1CN(C)Cc1ccncc1 | 104.3 | 0 | 0 | 95.5 | 0 | 0 | 0
C[C@@H]1CCCCO[C@@H](CN(C)S(=O)(=O)c2ccc(Cl)cc2)[C@H](C)CN([C@@H](C)CO)C(=O)c2cc(NC(=O)C3CCCCC3)ccc2O1 | 106 | 0 | 0 | 105 | 0 | 0 | 42
C[C@@H]1CN([C@@H](C)CO)C(=O)c2cc(NC(=O)c3ccccc3)ccc2O[C@@H](C)CCCCO[C@@H]1CN(C)C(=O)Nc1ccc(C(F)(F)F)cc1 | ? | 0 | -87 | 104 | 101 | 0 | 80
C/C=C/c1ccc([C@H]2[C@@H](CO)N(C(=O)NC3CCCC3)[C@H]2C#N)cc1 | 0 | 0 | 0 | - | - | - | -
COc1ccc(S(=O)(=O)N(C)C[C@@H]2OCCCC[C@H](C)Oc3ccc(NS(=O)(=O)c4ccc(F)cc4)cc3C(=O)N([C@@H](C)CO)C[C@H]2C)cc1 | 105 | 0 | 0 | 109 | 0 | 0 | 0
C[C@@H]1CN([C@H](C)CO)C(=O)c2cc(NC(=O)Nc3ccc(C(F)(F)F)cc3)ccc2O[C@@H](C)CCCCO[C@@H]1CN(C)S(=O)(=O)c1ccc(Cl)cc1 | 103 | 0 | 0 | 106 | 0 | 0 | 0
COc1ccccc1-c1cnc2c(c1)C(=O)N([C@H](C)CO)C[C@H](C)[C@H](CN(C)C(C)=O)O2 | ? | 0 | 0 | 0 | 0 | 0 | 0
O=C(Nc1ccc(Cl)cc1)N1C[C@H]2[C@@H](c3ccccc31)[C@@H](CO)N2CC1CCCCC1 | 109 | 0 | 0 | 106 | 0 | 0 | 104
Cc1ccc(S(=O)(=O)Nc2ccc3c(c2)C(=O)N([C@H](C)CO)C[C@@H](C)[C@@H](CN(C)C(=O)c2ccncc2)OCCCC[C@H](C)O3)cc1 | 0 | - | 0 | - | - | - | -
C[C@@H]1CN([C@@H](C)CO)C(=O)c2cccc(NS(=O)(=O)c3cccs3)c2O[C@H]1CN(C)C(=O)Nc1ccccc1 | 0 | - | 0 | - | - | - | -
CN(C)CC(=O)N1[C@H](C(=O)NCc2ccccc2F)[C@@H](CO)[C@@H]2Cn3c(cccc3=O)[C@@H]21 | - | 0 | 0 | - | - | - | -
C/C=C/c1ccc2c(c1)O[C@H](CN(C)Cc1ccncc1)[C@H](C)CN([C@H](C)CO)S2(=O)=O | 0 | 0 | 0 | - | - | - | -
OC[C@@H]1[C@H](c2ccc(/C=C/c3ccccc3)cc2)[C@@H]2CN(Cc3ccncc3)CCCCN12 | 121 | 0 | 0 | 107 | ? | ? | 104
CC(C)NC(=O)N(C)C[C@H]1Oc2cc(C#Cc3ccc(F)cc3)ccc2S(=O)(=O)N([C@@H](C)CO)C[C@H]1C | 107 | 0 | 0 | 105 | 0 | 0 | 0
O=C(Nc1ccccc1F)N1C[C@@H]2[C@H](c3ccccc31)[C@@H](CO)N2C(=O)c1ccccc1F | 0 | 0 | 0 | - | - | - | -
Cc1noc(C)c1S(=O)(=O)Nc1ccc2c(c1)CC(=O)N([C@H](C)CO)C[C@H](C)[C@H](CN(C)S(=O)(=O)c1ccc(Cl)cc1)O2 | 0 | 0 | 0 | - | - | - | -
C[C@H](NC(=O)C[C@@H]1CC[C@H](NC(=O)C2CC2)[C@@H](CO)O1)c1ccccc1 | - | 0 | 0 | - | - | - | -
COc1ccccc1CNC(=O)C[C@@H]1C[C@@H]2c3cc(NC(=O)Nc4ccccc4F)ccc3O[C@@H]2[C@@H](CO)O1 | 0 | 0 | 0 | - | - | - | -
CN(C)C(=O)[C@H]1[C@H](CO)[C@H]2Cn3c(ccc(-c4cccnc4)c3=O)[C@H]2N1Cc1ccccc1F | 0 | 0 | 0 | - | - | - | -
SMILES | T cruzi growth-1 | C diff growth | Pf Dd2 growth | T cruzi growth-2 | T cruzi growth-3 | 3T3 cytotox | 3T3 cytotox 2
O=C(C[C@H]1CC[C@@H]2[C@H](COC[C@@H](O)CN2Cc2nccs2)O1)NCc1ccc(Oc2ccccc2)cc1 | - | 0 | 0 | - | - | - | -
CCCNC(=O)C[C@@H]1C[C@H]2c3cc(NC(=O)Nc4ccc(OC)cc4)ccc3O[C@H]2[C@H](CO)O1 | 0 | 0 | 0 | - | - | - | -
CC(=O)N1[C@@H]2c3ccc(C4=CCCCC4)c(=O)n3C[C@H]1[C@H](CO)[C@H]2C(=O)N[C@@H](C)c1ccccc1 | + | 0 | - | 0 | 0 | 0 | 0
CO[C@@H]1CN(C)C(=O)c2ccc(NC(=O)Nc3ccccc3F)cc2OC[C@@H](C)N(C)C[C@H]1C | - | 0 | 0 | - | - | - | -
COc1ccc(NC(=O)Nc2ccc3c(c2)C(=O)N([C@H](C)CO)C[C@H](C)[C@@H](CN(C)C(=O)NC(C)C)OCCCC[C@H](C)O3)cc1 | 0 | 0 | 0 | - | - | - | -
N#C[C@H]1[C@@H](c2ccc(C3=CCCC3)cc2)[C@H](CO)N1c1nc(-c2ccccc2)cs1 | - | 0 | 0 | - | - | - | -
C[C@@H]1CCCCO[C@@H](CN(C)C(=O)C2CCCCC2)[C@@H](C)CN([C@@H](C)CO)C(=O)c2cc(NS(=O)(=O)c3ccc(Cl)cc3)ccc2O1 | 0 | 0 | 0 | - | - | - | -
O=C(C[C@H]1C[C@@H]2c3cc(NC(=O)Nc4ccccc4F)ccc3O[C@@H]2[C@H](CO)O1)NCC(F)(F)F | 0 | 0 | 0 | - | - | - | -
CCCNC(=O)[C@@H]1[C@@H](CO)[C@@H]2Cn3c(ccc(C4=CCCC4)c3=O)[C@H]1N2Cc1ccncc1 | 0 | 0 | 0 | - | - | - | -
C[C@@H]1CCCCO[C@H](CN(C)C(=O)C2CCCCC2)[C@@H](C)CN([C@H](C)CO)C(=O)c2cc(NS(=O)(=O)c3ccc(Cl)cc3)ccc2O1 | 0 | 0 | 0 | - | - | - | -
O=C(C[C@@H]1CC[C@@H]2[C@H](COC[C@@H](O)CN2C(=O)Nc2ccc(F)cc2)O1)NC1Cc2ccccc2C1 | 0 | - | 0 | - | - | - | -
C[C@@H]1CCCCO[C@H](CN(C)C(=O)C2CCCCC2)[C@H](C)CN([C@@H](C)CO)C(=O)c2cc(NS(C)(=O)=O)ccc2O1 | 100 | 0 | 0 | 0 | 0 | 0 | 0
O=C(Nc1ccccc1)N1CCCCN2[C@H](CO)[C@H](c3ccc(C#Cc4ccccc4)cc3)[C@@H]2C1 | 0 | 0 | 0 | - | - | - | -
COc1cccc(C#Cc2ccc([C@@H]3[C@H]4CN(C(=O)c5ccccc5)CC(=O)N4[C@H]3CO)cc2)c1 | - | 0 | 0 | - | - | - | -

High-throughput results deposited in PubChem by Broad Institute.
